The full list was thinned out, with hits kept by preference.
GC-A act – GC-A (human) enzyme activation; P16066; HEK293 GC-A cells, cGMP TR-FRET, EC30 ANP; 0% at EC30 ANP, 100% saturating ANP; activation, % at 10 µM; 370,000 compounds, 0.14% hits; in the data active = activation above about 40%
HDAC3 inhib – human HDAC3 inhibition; O15379; recombinant HDAC3, fluorogenic peptide/trypsin coupled, fluorescence; inhibition, % at 8.3 µM; 320,000 compounds, 0.15% hits; AID 2718; in the data active = inhibition above about 26%, passing the limit was not always enough; inconclusive = no clear call, values can overlap the other calls
Target sequence (O15379 whole entry, looked up): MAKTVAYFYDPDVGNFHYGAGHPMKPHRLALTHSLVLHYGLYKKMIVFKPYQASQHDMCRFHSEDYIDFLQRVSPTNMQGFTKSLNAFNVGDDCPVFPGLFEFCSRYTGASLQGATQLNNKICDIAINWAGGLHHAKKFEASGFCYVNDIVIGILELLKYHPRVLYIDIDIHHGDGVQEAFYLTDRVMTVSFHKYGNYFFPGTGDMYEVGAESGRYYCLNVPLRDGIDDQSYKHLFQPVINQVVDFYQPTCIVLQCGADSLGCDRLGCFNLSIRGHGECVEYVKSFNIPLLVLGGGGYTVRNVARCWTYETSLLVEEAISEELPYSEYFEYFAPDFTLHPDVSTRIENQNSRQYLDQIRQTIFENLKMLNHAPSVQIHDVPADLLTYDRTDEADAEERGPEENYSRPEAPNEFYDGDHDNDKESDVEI
ALR inh – inhibitors of human sulfhydryl oxidase ALR. P55789. purified ALR, DTT oxidation, H2O2 HRP-luminol luminescence. inhibition, % (concentration not given with the values). 290,000 compounds, 3.8% hits. AID 485317;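 active = mean replicate inhibition above about 79%, with every replicate also reaching it, limit read from the data; inconclusive = only one of the two criteria met; inactive = mean below limit and not every replicate reaching it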
Target sequence (P55789 whole entry, looked up): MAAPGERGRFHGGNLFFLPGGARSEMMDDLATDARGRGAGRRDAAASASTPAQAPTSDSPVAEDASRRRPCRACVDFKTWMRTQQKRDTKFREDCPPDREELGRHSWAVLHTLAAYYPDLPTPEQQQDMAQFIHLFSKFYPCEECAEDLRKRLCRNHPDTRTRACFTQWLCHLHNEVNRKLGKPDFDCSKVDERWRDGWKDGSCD
GC-B act – GC-B (human) receptor activation; activation, % at 10 µM; P20594; HEK293-GC-B cells, CNP EC30, cGMP TR-FRET; 0% at EC30 CNP, 100% saturating CNP; 370,000 compounds, 0.11% hits; AID 1920062;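 active = activation at 10 µM reaching about 35% in either raw or pattern-adjusted values, limit read from the data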
* = called active by the depositor; ? = inconclusive; . = no result shown.

SMILES	GC-A act	HDAC3 inhib	ALR inh	GC-B act
CCc1nc(SCC(=O)N2c3ccccc3Sc3ccccc32)c2ccccc2n1	-5.4	4.3	-9.8	-8.8
O=c1cc(-c2ccc(O)cc2)oc2c(O)c(O)c(O)c(O)c12	-0.6	5.4	86.4*	-7.3
O=C(NCc1ccccc1)C(c1cccnc1)N(C(=O)c1csnn1)c1ccccc1 (stereo not given)	-1.3	-2.7	-3.3	4.4
C[C@@H](C(=O)Nc1nccs1)N1C(=O)C2CC=CCC2C1=O (stereo not given in full)	-1.6	1.6	-4.6	-1.6
Cc1ccc(C(=O)NCCc2n[nH]c(=S)n2C)cc1	-5.1	-0.7	2.8	-3.7
COc1ccc(CC(=O)N/N=C(\C)CC(=O)Nc2ccc3c(c2)OCCO3)cc1	-1.9	0.9	.	-2.5
Cc1ccc(C(=O)CSc2nc(O)cc(=O)[nH]2)cc1C	1.9	29.8*	.	2.9
CC(C)CC(=O)Nc1ccc(Oc2ccc(NC(=O)CC(C)C)cc2)cc1	0.1	0.2	-1.9	-0.1
CCCc1c(C)nc(N2CCN(c3cccc(OC)c3)CC2)[nH]c1=O	-2.7	-1.3	15.1	-3.1
Cc1noc(C)c1-c1ccc(C(=O)NCCC(F)(F)F)c2occc12	11.5	.	.	4.1
O=C(c1ccc(OCCN2CCCCC2)cc1)c1c(-c2ccc(O)cc2)sc2cc(O)ccc12	-10.2	2.1	90.9*	-1.0
CCOC(=O)c1nc(NNC(=O)c2ccc([N+](=O)[O-])cc2)sc1C	3.1	-2.3	99.2*	-1.9
CCCc1nc2sc3c(c2c(=O)[nH]1)CCCC3	0.5	1.3	10.9	-2.1
Cc1cc(N2C(=O)C(O)=C(C(=O)c3cc4ccccc4o3)C2c2cccc(Br)c2)no1 (stereo not given)	24.0	2.8	97.6*	-7.2
Cc1cnc(CN2CCc3c([nH]c4ccccc34)C2C2CCCCC2)[nH]1 (stereo not given)	-15.8	-0.4	17.3	-14.2
COc1cccc(-c2nc(CS(=O)(=O)CC(=O)Nc3cccc(C(C)=O)c3)c(C)o2)c1	-29.2	-0.9	-28.2	5.2
CC(C)C[C@H]1CN(CCCC[C@H]2CNC(=O)C(=O)N2CCc2ccccc2)C(=O)C(=O)N1CC1CCCCC1	6.2	.	.	3.1
Cc1ccc(NCc2nnc3n2CCCCC3)c(C)c1	1.1	-1.9	98.7*	-0.4
COc1c(O)cc2oc(-c3ccc(O)cc3)cc(=O)c2c1O	-2.8	-3.8	93.9*	-1.1
Cc1ccc(NC(=O)C2CCN(S(=O)(=O)c3cccc4cccnc34)CC2)nc1	-3.4	5.7	95.5*	-8.6
COc1ccc(NC(=O)CN(C)C(=O)c2c(-c3c(F)cccc3Cl)noc2C)cc1	0.8	0.0	-3.1	-0.2
O=C1CCC(C(=O)N2CCCCO2)CN1Cc1cccc(F)c1 (stereo not given)	1.6	-0.1	-13.5	-1.6
CC(=O)c1ccc2c(c1)N(CCCN1CCC(CCO)CC1)c1ccccc1S2	-23.0	-29.1	96.2*	-21.1
CSc1ccc(C2C(C(=O)c3ccco3)=C(O)C(=O)N2c2nnc(SC)s2)cc1 (stereo not given)	12.9	2.1	98.1*	-3.0
CCCNC(=O)c1cc2c(c(-c3cccc(-c4ccccc4F)c3)n1)[C@H](CCO)N(C(=O)CC1CC1)C2	0.7	.	.	-0.5
SMILES	GC-A act	HDAC3 inhib	ALR inh	GC-B act
S=c1[nH]nc(-c2cc3c(s2)-c2ccccc2CC3)o1	25.2	-241.1	96.9*	-1.9
Cn1cc([N+](=O)[O-])c(C(=O)Nc2nc(-c3ccc(Cl)cc3)cs2)n1	60.1*	3.7	-1.9	-2.2
Cc1oc(-c2cccc(Cl)c2)nc1CS(=O)(=O)CC(=O)NC1CC1	1.5	-0.4	89.7*	3.4
COC(C/C=C\[C@@H](O)[C@@H](C)OCc1ccccc1)OC	-1.7	5.0	14.0	-7.6
O=C(C1CCN(S(=O)(=O)c2c(Cl)cccc2Cl)CC1)N1CCCCCCC1	-2.8	-5.3	0.2	-2.1
CC(=O)Nc1ccc(NC(=O)CSc2ccc3nnc(-c4cccnc4)n3n2)cc1	-1.4	5.6	-25.7	8.8
CCOc1ccc(/C=C/C(=O)c2cc(Br)ccc(=O)c2O)cc1	0.0	9.2	96.3*	-0.7
Cc1ccc(-c2nsc(SCC(=O)NCC3CCCO3)n2)cc1 (stereo not given)	11.6	9.6	56.7	-3.9
O=C(O)c1cnc(-c2ccccc2)nc1Sc1cccc(Cl)c1	3.9	-8.2	96.2*	-3.0
CC(C)OC(=O)N(C)C[C@@H]1OCc2cn(nn2)CCCC(=O)N([C@H](C)CO)C[C@H]1C	0.6	.	.	2.2
Cc1nc2cc(NCc3ccccc3O)ccc2n1Cc1ccccc1	6.9	-3.6	57.3	1.9
O=S(=O)(NNc1ccc(F)cc1F)c1cccc(Cl)c1	-0.2	1.4	98.3*	1.7
Cc1ccccc1Nc1nc(CSc2nnnn2-c2ccccc2)cs1	-0.2	-0.9	97.7*	8.5
CCN(CC)c1ccc(Nc2nc(Cl)ncc2Br)cc1	-6.5	0.9	98.9*	-1.5
Cc1nc(-c2cccc(NC(=O)c3cccc(S(=O)(=O)N4CCCC4)c3)c2)cs1	9.5	8.1	-2.3	7.5
Cc1ccc(S(=O)(=O)N2CCN(S(=O)(=O)N3CCCCC3)CC2)c(C)c1	-3.0	-11.2	99.5*	8.1
Cc1cc(=O)[nH]c2ccc(S(=O)(=O)Nc3ccccc3)cc12	-38.4	2.5	-1.3	-17.3
COCCNc1nc(NCc2ccc(NC(C)=O)cc2)c2sc(-c3ccccc3)cc2n1	21.5	.	.	-5.0
CC(C)c1ccc(/C=C/C(=O)CCC(=O)O)cc1	-2.0	11.7	97.8*	1.4
COc1ccc(N2CCN(C(=O)c3cc4c(-c5ccc(Cl)cc5)nn(C)c4s3)CC2)cc1	-6.2	-9.8	37.5	7.4
COc1ccccc1NC(=O)CSc1c2c(nc3ccccc13)CCC2	-4.8	2.1	98.6*	-10.7
COc1ccc(N2CCCN(CC(=O)Nc3ccccc3C)CC2)cc1	0.3	.	.	-1.0
COc1cc([C@@H]2Oc3cc(C4Oc5cc(O)cc(O)c5C(=O)[C@H]4O)ccc3O[C@H]2CO)ccc1O (stereo not given in full)	.	-2.2	98.7*	.
O=S(=O)(N/N=C\c1ccc2c(c1)OCO2)c1ccc(F)cc1	-2.2	-4.4	86.4*	-0.3
NS(=O)(=O)c1ccc(Sc2ccc3ccccc3c2)nc1	-2.6	2.8	99.0*	1.6
SMILES	GC-A act	HDAC3 inhib	ALR inh	GC-B act
CCN(CC)c1ccc(N2C(=NC(=O)C3CC3)SC3CS(=O)(=O)CC32)cc1 (stereo not given)	3.1	2.3	58.8	-3.0
O=S(=O)(c1ccc(S(=O)(=O)N(Cc2ccccc2)Cc2ccco2)cc1)N1CCCC1	-0.8	-4.7	94.3*	-2.3
O=C(NC1CCCC1)[C@@H]1CCCN1C(=O)[C@@H](NC(=O)N1CCOCC1)C1CCCCC1	-0.7	.	.	0.7
CCCc1nnc(SCC(=O)Nc2ccc(OC)cc2)o1	1.0	-7.7	-12.5	3.0
Cc1ccc(-c2nc(CSCC(=O)NCc3cccnc3)c(C)o2)cc1	6.4	2.0	98.6*	2.9
CCCCCCCCN1CC(Cc2cc3ccccc3c3ccccc23)N(c2ccccc2)c2ccccc2C1=O (stereo not given)	3.1	.	.	-0.1
C[C@@H](C(=O)NCCc1c[nH]c2ccccc12)[C@@H]1C[C@@]1(C)[C@@H](NC(=O)OCc1ccccc1)c1ccccc1	-3.8	-1.0	3.9	1.1
Nc1nc(CN2CCN(c3ccccc3)CC2)nc(N2CCCc3ccccc32)n1	-4.3	8.9	98.1*	-0.7
COc1ccc(-c2nc(CS(=O)CC(=O)NC3CCCC3)c(C)o2)cc1 (stereo not given)	-0.6	-6.8	98.3*	-2.5
CC1CCCN(CCC(=O)c2ccc(Br)cc2)C1 (stereo not given)	30.3	-0.6	98.8*	-14.3

Source: PubChem BioAssay (several laboratories)
